Data as given in PubChem BioAssay (NCI).
Compounds without any hit were thinned out: in the full panel of roughly 79,000, 15% have a hit. Activity calls are given as the source filed them. No stated cut-off is given here; in the data, active means growth inhibition above about 70%; inactive means the rest.

Experiments:
[1] = NCI Yeast Anticancer Drug Screen. Data for the rad52 strain (AID 147);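 further: 0% = growth of vehicle-treated control cultures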; conditions: S. cerevisiae rad52 mutant growth inhibition, active compounds read high
In short: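 Vehicle-treated cultures served as the reference for growth inhibition of compound-exposed yeast bearing a DNA repair mutation.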

[2] = NCI Yeast Anticancer Drug Screen. Data for the wt1 strain (AID 149);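 further: 0% = growth of vehicle-treated wt1 cultures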; conditions: S. cerevisiae wt1 strain (SPY 50644) growth inhibition, active compounds read high
In short: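 Compounds are added to wt1 yeast cultures. Growth is then measured. Inhibition is expressed relative to vehicle-treated controls.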

[3] = NCI Yeast Anticancer Drug Screen. Data for the rad50EPP+ strain (AID 151);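 further: 0% = growth of vehicle-treated control cultures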; conditions: S. cerevisiae rad50 mutant strain, active compounds read high
In short: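 In this screen, rad50EPP+ yeast were exposed to compounds. Growth inhibition was scored against vehicle-treated controls.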

[4] = NCI Yeast Anticancer Drug Screen. Data for the rad50 strain (AID 155);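 further: 0% = growth of vehicle-only cultures of the same strain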; conditions: S. cerevisiae rad50 strain growth inhibition, active compounds read high
In short: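 Inhibition values express reduced yeast growth in compound-treated cultures relative to vehicle-treated controls.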

[5] = NCI Yeast Anticancer Drug Screen. Data for the mec2-1 strain (AID 157); conditions: S. cerevisiae mec2-1 strain, active compounds read high
In short: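 Vehicle-treated cultures served as reference for growth inhibition of compound-exposed mec2-1 yeast.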

[6] = NCI Yeast Anticancer Drug Screen. Data for the rad14 strain (AID 159);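 further: 0% = growth of vehicle-treated control cultures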; conditions: S. cerevisiae rad14 strain growth inhibition, active compounds read high
In short: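 A mutant yeast strain defective in DNA damage repair is treated with compound; inhibition of its growth is scored against untreated, vehicle-exposed cultures.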

[7] = NCI Yeast Anticancer Drug Screen. Data for the sgs1 mgt1 strain (AID 161);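 further: 0% = growth of cultures given vehicle only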; conditions: S. cerevisiae sgs1 mgt1 strain, active compounds read high
In short: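 Mutant yeast exposed to compound; growth scored against vehicle-only wells.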

[8] = NCI Yeast Anticancer Drug Screen. Data for the CLN2oe strain (AID 163);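 further: 0% = growth of vehicle-only control cultures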; conditions: S. cerevisiae CLN2oe strain, active compounds read high
In short: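 Inhibition relative to vehicle-treated yeast is reported. Cells: strain with genetic alteration in cell-cycle control, grown with compound.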

[9] = NCI Yeast Anticancer Drug Screen. Data for the cln2 rad14 strain (AID 165);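 further: 0% = growth equal to vehicle treated cultures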; conditions: S. cerevisiae cln2 rad14 strain, active compounds read high
In short: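 Each compound was tested on cln2 rad14 yeast. Inhibition of growth was calculated against vehicle-exposed controls.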

[10] = NCI Yeast Anticancer Drug Screen. Data for the bub3 strain (AID 167); conditions: S. cerevisiae bub3 mutant strain, active compounds read high
In short: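 Steps: expose the mutant yeast strain to compound; grow alongside vehicle-treated cultures; measure growth; express inhibition against the vehicle cultures.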

[11] = NCI Yeast Anticancer Drug Screen. Data for the wt2 strain (AID 169);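 further: 0% = growth of vehicle-treated yeast cultures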; conditions: S. cerevisiae wt2 strain growth inhibition, active compounds read high
In short: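 Inhibition of yeast growth was determined after compound treatment, normalised to controls receiving only vehicle.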

[12] = NCI Yeast Anticancer Drug Screen. Data for the mlh1 strain (AID 171);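 further: 0% = growth of vehicle-treated control cultures of the same strain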; conditions: S. cerevisiae mlh1 strain growth inhibition, active compounds read high
In short: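 Vehicle-normalised growth inhibition of a repair- or checkpoint-altered yeast strain following compound treatment.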

[13] = NCI Yeast Anticancer Drug Screen. Data for the sgs1 strain (AID 173);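 further: 0% = growth of vehicle-only control cultures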; conditions: S. cerevisiae sgs1 mutant, active compounds read high
In short: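 Screen format: yeast with repair or checkpoint alterations, compound exposure, growth read relative to vehicle.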

[14] = NCI Yeast Anticancer Drug Screen. Data for the mlh1 rad18 strain (AID 175); conditions: S. cerevisiae mlh1 rad18 strain growth inhibition, active compounds read high
In short: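 Vehicle-treated cultures served as the reference for growth inhibition in a yeast strain carrying DNA damage repair alterations exposed to each compound.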

[15] = NCI Yeast Anticancer Drug Screen. Data for the rad18 strain (AID 177); conditions: S. cerevisiae rad18 mutant growth inhibition, active compounds read high
In short: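 Test articles were incubated with altered yeast defective in DNA damage repair. Results are given as inhibition of growth versus vehicle.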

[16] = at 5.0 µM (retest, dose inferred, filed as 0.5)
[17] = at 50.0 µM (retest, dose inferred, filed as 5.0)

Measured: growth inhibition

O=C(N/N=C\c1c(Cl)cccc1Cl)N/N=C/c1c(Cl)cccc1Cl
active: [4]; [17] 97% | [5]; [17] 98% | [9]; [17] 70% | [14]; [17] 88%
inactive: [1]; at 1.2 µM 14% | [1]; at 3.7 µM 14% | [1]; at 11.0 µM 23% | [1]; at 33.0 µM 22% | [1]; at 100.0 µM 25% | [2]; at 1.2 µM -2% | [2]; at 3.7 µM 8% | [2]; at 11.0 µM 4% | [2]; at 33.0 µM 17% | [2]; at 100.0 µM 29% | [3]; at 1.2 µM 7% | [3]; at 3.7 µM 19% | [3]; at 11.0 µM 10% | [3]; at 33.0 µM 2% | [3]; at 100.0 µM 5% | [4]; at 1.2 µM 14% | [4]; at 3.7 µM 12% | [4]; [16] 30% | [4]; at 11.0 µM 21% | [4]; at 33.0 µM 14% | [4]; at 50.0 µM -7.7% | [4]; at 100.0 µM 5% | [5]; at 1.2 µM 21% | [5]; at 3.7 µM 25% | [5]; [16] 35% | [5]; at 11.0 µM 12% | [5]; at 33.0 µM 0% | [5]; at 50.0 µM -13.8% | [5]; at 100.0 µM 3% | [6]; at 1.2 µM -4% | [6]; at 3.7 µM -21% | [6]; at 11.0 µM 8% | [6]; at 33.0 µM -7% | [6]; at 100.0 µM -12% | [7]; [16] -13% | [7]; [17] 29% | [7]; at 50.0 µM 9.15% | [8]; at 1.2 µM -8% | [8]; at 3.7 µM -12% | [8]; at 11.0 µM -21% | [8]; at 33.0 µM -8% | [8]; at 100.0 µM -10% | [9]; [16] 49% | [9]; at 50.0 µM 13.7% | [10]; at 1.2 µM 6% | [10]; at 3.7 µM 11% | [10]; [16] 36% | [10]; at 11.0 µM -3% | [10]; at 33.0 µM 0% | [10]; [17] 58% | [10]; at 50.0 µM 12.2% | [10]; at 100.0 µM 1% | [11]; at 1.2 µM 11% | [11]; at 3.7 µM 7% | [11]; at 11.0 µM 7% | [11]; at 33.0 µM -3% | [11]; at 100.0 µM 17% | [12]; at 1.2 µM -13% | [12]; at 3.7 µM -7% | [12]; at 11.0 µM -3% | [12]; at 33.0 µM -9% | [12]; at 100.0 µM -8% | [13]; at 1.2 µM 8% | [13]; at 3.7 µM 1% | [13]; at 11.0 µM 19% | [13]; at 33.0 µM 10% | [13]; at 100.0 µM 5% | [14]; [16] 38% | [14]; at 50.0 µM 55.9% | [15]; at 1.2 µM -10% | [15]; at 3.7 µM 1% | [15]; at 11.0 µM -11% | [15]; at 33.0 µM -10% | [15]; at 100.0 µM -13%

COc1ccc(N=Nc2ccc3oc(=O)c(C(=O)Nc4ccccc4)cc3c2)cc1
inactive: [1]; at 1.2 µM -19% | [1]; at 3.7 µM -2% | [2]; at 1.2 µM -4% | [2]; at 3.7 µM 2% | [2]; at 11.0 µM 67% | [3]; at 1.2 µM 6% | [3]; at 3.7 µM 45% | [4]; at 1.2 µM -2% | [4]; at 3.7 µM 7% | [4]; [16] 0% | [5]; at 1.2 µM -18% | [5]; at 3.7 µM 12% | [5]; [16] -12% | [6]; at 1.2 µM 4% | [6]; at 3.7 µM 25% | [7]; [16] 12% | [7]; [17] 48% | [8]; at 1.2 µM -12% | [8]; at 3.7 µM -10% | [8]; at 11.0 µM 48% | [9]; [16] -19% | [10]; at 1.2 µM -11% | [10]; at 3.7 µM 3% | [10]; [16] 29% | [11]; at 1.2 µM 1% | [11]; at 3.7 µM 14%
active: [1]; at 11.0 µM 85% | [1]; at 33.0 µM 96% | [1]; at 100.0 µM 95% | [2]; at 33.0 µM 96% | [2]; at 100.0 µM 94% | [3]; at 11.0 µM 83% | [3]; at 33.0 µM 94% | [3]; at 100.0 µM 95% | [4]; at 11.0 µM 89% | [4]; at 33.0 µM 96% | [4]; [17] 95% | [4]; at 50.0 µM 87.7% | [4]; at 100.0 µM 96% | [5]; at 11.0 µM 82% | [5]; at 33.0 µM 97% | [5]; [17] 97% | [5]; at 50.0 µM 91.3% | [5]; at 100.0 µM 95% | [6]; at 11.0 µM 96% | [6]; at 33.0 µM 97% | [6]; at 100.0 µM 97% | [7]; at 50.0 µM 87.2% | [8]; at 33.0 µM 95% | [8]; at 100.0 µM 92% | [9]; [17] 95% | [9]; at 50.0 µM 85.3% | [10]; at 11.0 µM 71% | [10]; at 33.0 µM 96% | [10]; [17] 96% | [10]; at 50.0 µM 90.5% | [10]; at 100.0 µM 95% | [11]; at 11.0 µM 81% | [11]; at 33.0 µM 96% | [11]; at 100.0 µM 96%
